Assay results reported in the supplement of paper PMC8728848.
This is one part of a sample in which the strongest signals are shown more often than they occur.

What was measured:
Assay in all cases: glycan array binding signal (z-score within array); higher = stronger binding
Conditions in all cases: glycan notation: IUPAC condensed, linker removed
[1] = target: Fuc(a1-2)Gal(b1-3)GlcNAc6S
In short: (§1)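 Glycan array data were curated from 3228 arrays in the Consortium for Functional Glycomics database and kept only where the protein sequence was available. Glycan names were converted to IUPAC-condensed notation, and columns mapping to the same glycan were averaged. The binding signal is a within-array Z-score, averaged across arrays of the same protein sequence at different concentrations or buffers and across linkers. Negative Z-scores can be read as non-binding.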

[2] = target: Fuc(a1-2)Gal(b1-4)GlcNAc(b1-3)Gal(b1-4)GlcNAc(b1-2)Man(a1-3)[Fuc(a1-2)Gal(b1-4)GlcNAc(b1-3)Gal(b1-4)GlcNAc(b1-2)Man(a1-6)]Man(b1-4)GlcNAc(b1-4)GlcNAc
In short: as §1

[3] = target: Fuc(a1-2)Gal(b1-4)[Fuc(a1-3)]GlcNAc(b1-2)[Fuc(a1-2)Gal(b1-4)[Fuc(a1-3)]GlcNAc(b1-4)]Man(a1-3)[Fuc(a1-2)Gal(b1-4)[Fuc(a1-3)]GlcNAc(b1-2)Man(a1-6)]Man(b1-4)GlcNAc(b1-4)GlcNAc
In short: as §1

[4] = target: Fuc(a1-2)[Gal(a1-3)]Gal(b1-3)GlcNAc
In short: as §1

[5] = target: Fuc(a1-2)[Gal(a1-3)]Gal(b1-4)GlcNAc(b1-2)Man
In short: as §1

[6] = target: Fuc(a1-2)[Gal(a1-3)]Gal(b1-4)GlcNAc(b1-6)GalNAc
In short: as §1

[7] = target: Fuc(a1-2)[GalNAc(a1-3)]Gal(b1-4)GlcNAc(b1-2)Man(a1-3)[Fuc(a1-2)[GalNAc(a1-3)]Gal(b1-4)GlcNAc(b1-2)Man(a1-6)]Man(b1-4)GlcNAc(b1-4)GlcNAc
In short: as §1

[8] = target: Fuc(a1-2)[GalNAc(a1-3)]Gal(b1-4)GlcNAc(b1-6)GalNAc
In short: as §1

[9] = target: Gal(a1-3)Gal(b1-3)GlcNAc
In short: as §1

[10] = target: Gal(a1-3)Gal(b1-3)GlcNAc(b1-2)Man(a1-3)[Gal(a1-3)Gal(b1-3)GlcNAc(b1-2)Man(a1-6)]Man(b1-4)GlcNAc(b1-4)GlcNAc
In short: as §1

[11] = target: Gal(a1-4)Gal(b1-4)GlcNAc(b1-3)Gal(b1-4)Glc
In short: as §1

[12] = target: Gal(b1-3)Gal(b1-4)GlcNAc
In short: as §1

[13] = target: Gal(b1-3)GlcNAc(a1-6)Gal(b1-4)GlcNAc
In short: as §1

[14] = target: Gal(b1-3)GlcNAc6S
In short: as §1

[15] = target: Gal(b1-3)[Neu5Ac(a2-6)]GlcNAc(b1-4)Gal(b1-4)Glc
In short: as §1

[16] = target: Gal(b1-4)GlcNAc(b1-2)[Gal(b1-4)GlcNAc(b1-6)]Man(a1-6)[Gal(b1-4)GlcNAc(b1-2)Man(a1-3)]Man(b1-4)GlcNAc(b1-4)GlcNAc
In short: as §1

[17] = target: Gal(b1-4)GlcNAc6P
In short: as §1

[18] = target: Gal3S(b1-3)[Fuc(a1-4)]GlcNAc
In short: as §1

[19] = target: Gal6S(b1-4)Glc
In short: as §1

[20] = target: GalNAc(b1-3)Gal(a1-4)Gal(b1-4)GlcNAc(b1-3)Gal(b1-4)Glc
In short: as §1

[21] = target: GalNAc(b1-3)GalNAc
In short: as §1

[22] = target: GalNAc(b1-3)GlcNAc
In short: as §1

[23] = target: Man(a1-2)Man(a1-3)[Man(a1-2)Man(a1-6)]Man(a1-6)[Man(a1-2)Man(a1-2)Man(a1-3)]Man(b1-4)GlcNAc(b1-4)GlcNAc
In short: as §1

[24] = target: Man(a1-3)[Man(a1-6)]Man(a1-6)[Man(a1-2)Man(a1-3)]Man(b1-4)GlcNAc(b1-4)GlcNAc
In short: as §1

B1: SialidaseA (Arthrobacter ureafaciens) (protein)
chain: MRSNSTSAPSLVRRAATGVLTCAVSIGLLAGLGLPAQAAPTPPNSPTLPPGSFSETNLAADRTAANFFYRIPALTYLGNDVVLAAWDGRPGSAADAPNPNSIVQRRSTDGGKTWGPVQVIAAGHVADASGPRYGYSDPSYIYDAEANKVFAFFVYSKDQGFGGSQFGNDDADRNVISSAVIESSDAGVTWSQPRLITSVTKPGTSKTNPAAGDVRSNFASSGEGIQLKYGPHKGRLIQQYAGDVRQADGSNKIQAYSVYSDDHGVTWHKGANVGDRMDENKTVELSDGRVLLNSRDNANRGYRKVAVSTDGGATYGPVSQDTELPDPANNGAIARMFPNAAQGSADAKKLIFTNANSKTGRENVSARVSCDDGETWPGVRTIRSGFSAYSTVTRLADGKFGVLYEGNYTDNMPFATFDDAWLNYVCAPLAVPAVNIAPSATQEVPVTVTNQEATTLSGATATVYTPSGWSATTVPVPDVAPGASVTVTVALTAPADASGPRSLNAAFTTADGRVSQFTFTATTPVAPQVGLTITGSAPARDVAANPYQAGDVLGYTLNVKSTANVAANSVPLTGTFDSGFLPPAAPNCRYNNLAAGASYNCTTAKHTITAADMERGYFVPEATFSITSTTTPSLTKTVQFTGAAVALRDGLISADISGARTDVGRDLATRPYAAGELVPYAFTVKNTSPFVEQVVPTAGNFSPFLPAGAGNCRYLSLPAGQSYECATPRHAVTAEEVEQGFFVPDTTWEVSAAGQSTRTYRINGGEVDLLVRDAALSATVVAEWKDADGDRFASAGDPVTFTYTVGNAGNVALTGLEAPDAGISLPFLAPGDTATATREHVLTAADVAGGSLAASAFEATARNGSKEVTATAEGQPLELKVQPAQPSKEPELTVQDLEDQTPPFDLGTAFKYRTGQKVSLAGLEYGQWYYVYLNKTGYRLGWMFPTTGDTVEFILPPEVRNGRDDVVVLDKDGRRVSFDRLQVTPKGEKI
- glycan array binding signal (z-score) [1]: -0.849
- glycan array binding signal (z-score) [2]: 1.3
- glycan array binding signal (z-score) [3]: 0.318
- glycan array binding signal (z-score) [4]: -0.478
- glycan array binding signal (z-score) [5]: -0.252
- glycan array binding signal (z-score) [6]: -0.849
- glycan array binding signal (z-score) [7]: -0.021
- glycan array binding signal (z-score) [8]: -0.733
- glycan array binding signal (z-score) [9]: -0.563
- glycan array binding signal (z-score) [10]: 0.062
- glycan array binding signal (z-score) [11]: -0.51
- glycan array binding signal (z-score) [12]: -0.643
- glycan array binding signal (z-score) [13]: -0.544
- glycan array binding signal (z-score) [14]: -0.625
- glycan array binding signal (z-score) [15]: 2.48
- glycan array binding signal (z-score) [16]: -0.46
- glycan array binding signal (z-score) [17]: -0.685
- glycan array binding signal (z-score) [18]: -0.337
- glycan array binding signal (z-score) [19]: -0.719
- glycan array binding signal (z-score) [20]: -0.337
- glycan array binding signal (z-score) [21]: -0.689
- glycan array binding signal (z-score) [22]: -0.637
- glycan array binding signal (z-score) [23]: -0.441
- glycan array binding signal (z-score) [24]: -0.172
